Activity calls are given as the source filed them. How the source made its calls: active means hit-call score of the fitted dose curve at least 0.9, where 1 is the maximum; inactive means score below 0.9.

Transcriptional activator Myb (Homo sapiens), sequence (P10242 whole entry, looked up): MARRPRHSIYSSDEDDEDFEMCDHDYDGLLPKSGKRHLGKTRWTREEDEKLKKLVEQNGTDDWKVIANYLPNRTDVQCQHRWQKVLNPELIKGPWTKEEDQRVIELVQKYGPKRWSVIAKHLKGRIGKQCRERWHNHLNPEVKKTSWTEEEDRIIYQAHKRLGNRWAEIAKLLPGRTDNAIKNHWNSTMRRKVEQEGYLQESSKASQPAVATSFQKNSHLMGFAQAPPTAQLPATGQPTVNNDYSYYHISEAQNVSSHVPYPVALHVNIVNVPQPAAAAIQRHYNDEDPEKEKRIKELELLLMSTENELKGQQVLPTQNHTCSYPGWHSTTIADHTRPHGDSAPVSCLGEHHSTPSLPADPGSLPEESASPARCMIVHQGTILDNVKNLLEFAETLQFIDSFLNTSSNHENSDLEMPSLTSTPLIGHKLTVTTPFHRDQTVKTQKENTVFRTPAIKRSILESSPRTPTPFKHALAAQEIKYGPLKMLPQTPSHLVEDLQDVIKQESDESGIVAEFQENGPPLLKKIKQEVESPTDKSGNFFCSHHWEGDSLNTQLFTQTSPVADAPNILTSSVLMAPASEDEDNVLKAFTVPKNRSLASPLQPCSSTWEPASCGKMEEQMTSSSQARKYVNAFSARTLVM

The experiment addresses Transcriptional activator Myb (Homo sapiens) (UniProt P10242). Description: ATG_Myb_CIS: Attagene CIS-FACTORIAL HepG2 Assay for human Myeloblastosis (Myb) Proto-Oncogene Transcription Factor (AID 2282986). As to conditions: HepG2 Attagene CIS-FACTORIAL Myb reporter transcription; actives raise or lower the signal. The protocol:
ATG_CIS is a cell-based, multiplexed-readout assay that uses HepG2, a human liver cell line, with measurements taken at 24 hours after chemical dosing in a 24-well plate.ATG_Myb_CIS is one of 52 assay component(s) measured or calculated from the ATG_CIS assay. It is designed to make measurements of mRNA induction, a form of inducible reporter, as detected with fluorescence intensity signals by Reverse transcription polymerase chain reaction (RT-PCR) and Capillary electrophoresis technology.Data from the assay component ATG_Myb_CIS was analyzed into 1 assay endpoint. This assay endpoint, ATG_Myb_CIS, was analyzed with bidirectional fitting relative to DMSO as the negative control and baseline of activity. Using a type of inducible reporter, measures of mRNA for gain or loss-of-signal activity can be used to understand the reporter gene at the transcription factor-level as they relate to the gene MYB. Furthermore, this assay endpoint can be referred to as a primary readout, because this assay has produced multiple assay endpoints where this one serves a reporter gene function. To generalize the intended target to other relatable targets, this assay endpoint is annotated to the dna binding intended target family, where the subfamily is MYB proteins.
Human liver HepG2 cells are transiently transfected with multiple reporter transcription units (MRTUs) in 6-well plates using FuGene 6 reagent (Roche; 3 ml FuGene/1 mg DNA). The MRTU constructs are regulated by a cis-regulating element (promoter). […] A major difference between the CIS and TRANS system is that in CIS activities of endogenous TFs are measured, whereas the TRANS assay evaluates changes in activities of exogenous, chimeric NR-Gal4 proteins. […] At the end of 24 hour incubation, total RNA was isolated using TriZol reagent (Invitrogen). The isolated RNA is then reverse-transcribed using oligo(dT) primer and Mo-MLV reverse transcriptase (Invitrogen) with DNAse I (Ambion) treatment for 30 min. The one-tenth of the produced cDNA was amplified by PCR using Taq DNA polymerase (Invitrogen) and two reporter sequence-specific primers. The PCR products were fluorescently labeled by primer extension with 6-arboxyfluorescein (6-FAM) 5'-labeled reporter sequence-specific primer (2 min at 95 C, 20 s at 68 C and 10 min at 72 C) and these products were digested with 5U of HpaI (New England Biolabs) for 2h at 37 C. The fragments were purified using Qiaquick PCR columns (Qiagen), analyzed on an ABI 3130xL genetic analyzer (Applied Biosystems) with peak positions identified by using a set of X-rhodamine (ROX)-labeled MapMarker1000 molecular weight standards (BioVentures). The raw capillary electrophoresis data was processed using Attagraph software (Attagene).
Regarding `C=CCCCCCCCCC(=O)O`, the compound was classed as inactive. Consider `CC(C)=CCCC(C)=CC=O`, for which the call was inactive. Turning to `CC(C)c1cccc(C(C)C)c1N1C(=O)c2ccc(O)cc2C1=O`, the compound was classed as inactive.

What is called AC50 is the midpoint of the concentration-response curve, whichever way the signal moves. On to `CCOc1cccc(-n2cc(C(=O)N3CCN(c4cc(C(=O)O)c5ccccc5c4)CC3)nc2-c2ccc(C)cc2)c1`, for which the AC50 was 152 µM (active).

Regarding `COc1ccc2sc(C(=O)Nc3nnn[nH]3)c(OC(C)C)c2c1`, the compound was classed as inactive. Same read-out and setting: next, `Cn1c(=O)c2c(ncn2C)n(C)c1=O`: “inactive”; `CCCC(=O)OCC`: “inactive”; `Cc1ccc(S(=O)(=O)O)cc1C`: “inactive”. In the case of `CCNc1ccccc1`, the compound was classed as inactive. Still for that read-out and setting: next, `O=c1n(CC2CO2)c(=O)n(CC2CO2)c(=O)n1CC1CO1` (stereo not given): “inactive”. Still for that read-out and setting: next, `CC(C)CCCCCCOC(=O)c1ccc(C(=O)OCCCCCCC(C)C)c(C(=O)OCCCCCCC(C)C)c1`: “inactive”; `COc1ccc(-n2nc(C(F)F)cc2-c2ccc(S(C)=O)cc2)cc1` (stereo not given): “inactive”; `CC(=O)OC[C@H]1O[C@@](COC(C)=O)(O[C@H]2O[C@H](COC(C)=O)[C@@H](OC(C)=O)[C@H](OC(C)=O)[C@H]2OC(C)=O)[C@@H](OC(C)=O)[C@@H]1OC(C)=O`: “inactive”.

For the compound `CC(C)=CCC/C(C)=C/CO`, the call was inactive. Still for that read-out and setting: in the case of `CC/C(=C\C(=N/O)C(N)=O)C(C)[N+](=O)[O-]` (stereo not given) it was “inactive”.

In the case of `NC(=O)NO`, the outcome was inactive. Still for that read-out and setting: next, `C1N2CN3CN1CN(C2)C3`: “inactive”. Same read-out and setting: next, `CC(C)CC(C)(O)C#CC(C)(O)CC(C)C` (stereo not given): “inactive”; `CCOCCOCCOCCO`: “inactive”; `CCOCCO`: “inactive”.

For the compound `CCCCCCCCCCCCc1ccccc1`, the result was inactive. On the same count and under the same terms, in the case of `CN(C)c1ccc(Cc2ccc(N(C)C)cc2)cc1` it was “inactive”; in that of `O=C(OC[C@H]1O[C@@H](OC(=O)c2cc(O)c(O)c(OC(=O)c3cc(O)c(O)c(O)c3)c2)[C@H](OC(=O)c2cc(O)c(O)c(OC(=O)c3cc(O)c(O)c(O)c3)c2)[C@@H](OC(=O)c2cc(O)c(O)c(OC(=O)c3cc(O)c(O)c(O)c3)c2)[C@@H]1OC(=O)c1cc(O)c(O)c(OC(=O)c2cc(O)c(O)c(O)c2)c1)c1cc(O)c(O)c(OC(=O)c2cc(O)c(O)c(O)c2)c1`, “inactive”; in that of `CNCc1ccc(NC(=O)c2c[nH]c3c2C(=O)CCC3)cc1`, “inactive”.

On to `CC1=CC(=O)CC(C)(C)C1`, for which the outcome was inactive. Turning to `O=C(O)c1cccc(N(Cc2cccnc2)c2ccc(OC(F)F)c(OC(F)F)c2)c1`, the compound was classed as inactive. The same measure, in the same setting: in the case of `CC[C@H]1OC(=O)[C@H](C)[C@@H](O[C@H]2C[C@@](C)(OC)[C@@H](O)[C@H](C)O2)[C@H](C)[C@@H](O[C@@H]2O[C@H](C)C[C@H](N(C)C)[C@H]2O)[C@](C)(O)C[C@@H](C)C(=O)[C@H](C)[C@@H](O)[C@]1(C)O` it was “inactive”.

On to `Nc1ccc(Nc2ccccc2)cc1`, for which the result was inactive. Still for that read-out and setting: next, `Cn1c(=O)cc(Oc2ccc(F)cc2F)c2cnc(NCC(C)(C)O)nc21`: “inactive”; `CCCCC(CC)COC(=O)c1ccc(C(=O)OCC(CC)CCCC)cc1` (stereo not given): “inactive”. Same read-out and setting: in the case of `Clc1nc(Cl)c(Cl)c(Cl)c1Cl` it was “inactive”.

For `O=C(O)CCN(C1(C(=O)NO)CCCC1)S(=O)(=O)c1ccc(Oc2ccc(F)cc2)cc1`, the result was inactive. Still for that read-out and setting: in the case of `O=C1CCC(N2C(=O)c3ccccc3C2=O)C(=O)N1` (stereo not given) it was “inactive”. On the same count and under the same terms, next, `O=c1[nH]c2ccc(S(=O)CCN3CCC(Cc4ccc(F)cc4)CC3)cc2o1` (stereo not given): “inactive”; `C1=CCCC=CCCC=CCC1`: “inactive”. On the same count and under the same terms, in the case of `Nc1nc2ncc(CNc3ccc(C(=O)N[C@@H](CCC(=O)O)C(=O)O)cc3)nc2c(=O)[nH]1` it was “inactive”. Regarding `COC(=O)c1ccccc1O`, the compound was classed as inactive.

Take `Oc1ccc2c(c1)-c1ccccc1C2`: the compound was called inactive. Still for that read-out and setting: in the case of `CCn1nc(Cc2ccccc2)cc1C1CCN(C[C@H]2C[C@H](N(C)[C@@H](C(=O)O)C(C)C)C[C@@H]2c2cccc(F)c2)CC1` it was “inactive”; in that of `O=C(O)CC(O)C(=O)O` (stereo not given), “inactive”.

The record behind these values is PubChem BioAssay (EPA / NIEHS).
